# Hits are enriched below; roughly 12% of the tested compounds scored in any of these assays.
# Pf growth 48h: P. falciparum growth inhibition at 48 hours (one generation). P. falciparum luciferase growth in erythrocytes, 48 h. Potency, µM (highest dose often 28.7 µM), inactives show at the highest dose activity change, negative = inhibition, hits mostly inhibitors. 5.9% of 310,000 active. AID 504832; note: % is set by controls: 0 for no effect and ±100 for the full control effect
#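 Here the parasites carry a stable luciferase gene and grow inside erythrocytes in Albumax-based RPMI medium with compound for one erythrocytic cycle. Activity is scored as loss of luminescent signal.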
# Pf growth 96h: P. falciparum growth inhibition at 96 hour, primary screen for plastid delayed-death inhibitors; P. falciparum luciferase reporter growth, 96 h; Potency, µM (series often up to 28.7 µM), without a hit: at the highest dose activity change, negative = inhibition, usual class: inhibitors; 6.9% of 320,000 active; AID 504834; note: % is set by controls: 0 for no effect and ±100 for the full control effect
#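 96 h incubation, 37 C, 5% CO2, of luciferase-reporter P. falciparum-infected RBCs (2% hematocrit, 0.05% parasitemia final) with test compounds; endpoint luminescence.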
# AmpC inh detg: AmpC beta-lactamase inhibition with detergent present | P00811 | AmpC hydrolysis of nitrocefin, absorbance 480 nm, 0.01% Triton | Potency, µM (titrated, usually from 114 µM), for the others: at the top dose activity change, negative = inhibition, most hits filed as inhibitors | 0.041% of 370,000 active | AID 485294;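 note: 0% = no-compound wells and -100% = no-enzyme wells; nearly all actives have a fitted effect of over 25% in size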
# Target sequence (P00811 whole entry, looked up): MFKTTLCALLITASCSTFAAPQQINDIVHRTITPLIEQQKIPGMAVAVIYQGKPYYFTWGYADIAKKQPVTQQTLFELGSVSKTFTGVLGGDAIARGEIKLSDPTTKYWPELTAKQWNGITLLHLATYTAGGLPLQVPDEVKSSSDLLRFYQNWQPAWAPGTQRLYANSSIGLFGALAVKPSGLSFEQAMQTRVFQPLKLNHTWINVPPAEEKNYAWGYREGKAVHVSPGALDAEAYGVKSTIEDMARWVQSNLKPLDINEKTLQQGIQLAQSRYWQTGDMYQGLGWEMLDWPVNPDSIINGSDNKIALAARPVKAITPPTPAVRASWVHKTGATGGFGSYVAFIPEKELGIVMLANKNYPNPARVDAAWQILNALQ
#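 20 mM phosphate pH 7.0 + 0.01% (detergent screen) or 0.0001% Triton X-100; 5.3 nM AmpC reagent; cpd preinc 15 min RT; nitrocefin (800 uM stock) to start; A480 q20 s × 4 min; Activity was normalised to no-enzyme and no-compound control wells.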
# SARS PLP yeast: SARS-CoV PLP inhibition in yeast. S. cerevisiae expressing SARS-CoV PLpro, growth rescue. Potency, µM (series often up to 32.9 µM), for the others: at the highest dose activity, positive = growth rescue, actives largely listed as activators. 0.19% of 330,000 active. AID 485353; calls by dose curve; note: 0% is about no effect; nearly all actives have a fitted effect of over 55% in size
# Sm TGR block: inhibitors of Schistosoma mansoni thioredoxin glutathione reductase; Q962Y6; purified TGR, DTNB reduction, TNB absorbance 405 nm; Potency, µM (doses to about 114 µM), for inactives: at the top dose activity change, negative = inhibition, most hits filed as inhibitors; 3% of 360,000 active; AID 485364; note: % is set by controls: 0 for no effect and ±100 for the full control effect; nearly all actives have a fitted effect of over 60% in size
#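 TGR 20 nM + NADPH 100 uM (dispensed conc.), cpd preinc 15 min RT; start with NADPH (500 uM addition) then DTNB (15 mM addition). Kinetic TNB absorbance, 405 nm filter. Four-parameter Hill fit across titration.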
# AmpC inh no detg: blocks E. coli AmpC beta-lactamase in detergent-free assay; P00811; AmpC nitrocefin hydrolysis, absorbance 480 nm, 0.0001% Triton; 0.52% of 330,000 active; Potency, µM (highest dose often 57.1 µM), inactives show at the highest dose activity change, negative = inhibition, actives largely listed as inhibitors;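 note: plate controls were no compound for no effect and no enzyme for full effect; nearly all actives have a fitted effect of over 20% in size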
#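 20 mM phosphate pH 7.0 + 0.01% (detergent screen) or 0.0001% Triton X-100; 5.3 nM AmpC reagent; cpd preinc 15 min RT; nitrocefin (800 uM stock) to start; A480 q20 s × 4 min; Activity was normalised to no-enzyme and no-compound control wells.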
# * = called active by the depositor; u = inconclusive; x = no result shown; ! = not active in a repeat; [ ] = remark or other dose. Unless noted, calls come from the whole dose curve; as a rule, active = well fitted curve in the direction sought with a large enough effect; inconclusive = small, poorly fitted or top-dose-only effect, or another doubt; inactive = no such curve, though single readings can be large; an effect the other way counts as inactive or inconclusive. Potency is the fitted concentration of half-maximal effect.
SMILES,Pf growth 48h,Pf growth 96h,AmpC inh detg,SARS PLP yeast,Sm TGR block,AmpC inh no detg
CCc1noc(-c2ccc(N3CCCCC3)c([N+](=O)[O-])c2)n1,x,x,24%,x,-5%,x
COc1ccc(C(=O)N(Cc2ccco2)Cc2cccs2)c(O)c1,7%,x,13%,-36%,-1%,-3%
COCC(C)n1c(SCC(=O)N2CC(=O)Nc3ccccc32)nc2ccccc2c1=O (stereo not drawn),13µM*,u,1%,-1%,-3%,-15%
Cc1ccc(S(=O)Cc2nc(-c3ccc(C(=O)NC(C)c4ccccc4)cc3)oc2C)cc1 (stereo not drawn),x,x,18%,x,14µM*,x
Nc1ccc(C(=O)NCC(=O)O)cc1,12µM*!,9.3µM*!,u,x,-3%,-6%
COc1ccc(C(=O)C(OC(=O)CNC(=O)c2ccco2)c2ccccc2)cc1 (stereo not drawn),49%,-18%,-3%,6%,18µM*,-9%
CN(CCc1ccccn1)C1CCCN(S(=O)(=O)c2ccccc2)C1 (stereo not drawn),2%,78%,-3%,1%,1%,0%
O=C(CSc1nnc(CNc2ccc(Cl)cc2)o1)Nc1nc2c(s1)CCCC2,28%,u,-15%,-1%,1%,-12%
COc1ccc(CCNC(=O)Cn2cc(S(=O)(=O)Cc3ccc(F)cc3)c3ccccc32)cc1OC,x,x,16%,x,-2%,x
COC(=O)c1c(C)[nH]c(C(=O)CSc2nnnn2-c2ccccc2)c1C,45%,x,0%,6%,-21%,-20%
COc1ccc(C)cc1NC(=O)CN1C(=O)C(=O)N(C2CCCC2)C1=O,-17%,-18%,-14%,-6%,2%,-8%
CCOC(=O)CNS(=O)(=O)c1cc(-c2nnc(Nc3ccc4c(c3)OCO4)c3ccccc23)ccc1C,2.3µM*,u,1%,-20%,7%,-7%
CS(=O)(=O)c1ccc2c(c1)sc1nc(=O)c(/C=C3/C=CC(=O)C(O)=C3)c(N)n12,16%,u,2%,0%,45µM*,-52%
CC(C)c1nc(NCc2ccccc2)c(C#N)c2c1CCCC2,u,u,5%,3%,-19%,-27%
CC(=O)N1CCC2(CC1)OC(=O)C(C)=C2C(=O)NCc1cccc(Cl)c1,x,x,-2%,x,16%,x
O=c1cc(CN2CCN(S(=O)(=O)c3ccc4c(c3)OCCO4)CC2)c2ccc(O)cc2o1,u,x,1%,9%,-1%,-44%
C=C(C=O)CC1CC(O)[C@]2(C)OC3CC4OC5C[C@]6(C)O[C@]7(C)CCC8OC9C[C@]%10(C)OC%11C(C)=CC(=O)OC%11CC%10OC9C[C@@H](C)C8OC7CC6O[C@]5(C)CC5OC5C4OC3CC2O1 (stereo partly drawn),x,x,3%,0%,11µM*,142%
CC(C)C(=O)c1cc2c(cc1NC(=O)c1ccccc1F)OCCO2,x,x,12%,x,9%,x
CCn1ncc(CNC(=O)c2cccc([N+](=O)[O-])c2)c1C,7%,3%,5%,22%,-2%,-19%
Cc1ccc(Cl)cc1NC(=S)N(Cc1ccco1)C(C)c1cccs1 (stereo not drawn),15µM*,u,-2%,0%,-9%,-32%
Nc1nncn1C(=O)CCCOc1ccc(Cl)cc1Cl,13%,u,u,-5%,-6%,20%
COc1cc(Br)cc(C2C3=C(CCCC3=O)N(c3ccc(F)cc3)C3=C2C(=O)CCC3)c1O,5.2µM*,u,10%,0%,3%,1%
Cc1cc(S(=O)(=O)N2CCCOC2CNC(=O)C(=O)NCCc2ccco2)ccc1F (stereo not drawn),-12%,8.3µM*,-2%,-4%,-16%,30%
CCCCn1c(NC(=O)c2ccco2)c(C(=O)OCC)c2nc3ccccc3nc21,u,u,-13%,1%,25µM*,60%
CCN1CCN(CCNC(=O)c2ccc3c(c2)N(Cc2cccc(Cl)c2)C(=O)c2ccccc2S3=O)CC1 (stereo not drawn),12µM*,u,1%,2%,-3%,112%
SMILES,Pf growth 48h,Pf growth 96h,AmpC inh detg,SARS PLP yeast,Sm TGR block,AmpC inh no detg
COc1ccc(C(=O)NCCCOC(C)C)cc1OC1CCN(C(C)=O)CC1,-3%,-18%,u,4%,7%,3%
CC1C(=O)N2CCCc3cc(S(=O)(=O)Nc4ccc(Br)cc4F)cc1c32 (stereo not drawn),x,x,0%,x,-7%,x
CC(=O)c1c(C)[nH]c(C(=O)Nc2ccc(F)c(F)c2F)c1C,13µM*,u,-7%,-1%,-1%,-15%
O=C(NC1CCCCC1)C(c1ccc2ncccc2c1)N(Cc1ccc2c(c1)OCO2)C(=O)c1ccc2c(c1)OCCO2 (stereo not drawn),7.4µM*,u,-17%,-16%,-5%,64%
COc1ccccc1CC(=O)N(Cc1ccccc1)c1ccc(C)cc1,u,9.3µM*,1%,-8%,-14%,-1%
CCOCCCNC(=O)C1CC(=O)N(C2CCCC2)C1 (stereo not drawn),14%,12µM*,u,0%,-11%,-8%
CCOC(=O)Cc1csc(NC(=O)CCN2C(=O)c3cccc([N+](=O)[O-])c3C2=O)n1,9%,13µM*,-7%,2%,-15%,-5%
CCOC(=O)/C(C#N)=C\C1=C(N2CCOCC2)CC(C)(C)OC1,3%,-18%,-2%,-3%,32µM*,-1%
COc1ccc(CNC(=O)C(C)n2nc(C)c3c(C)n(-c4ccc(C)cc4)nc3c2=O)cc1 (stereo not drawn),13µM*,-2%,-4%,-3%,0%,1%
COc1ccc(Sc2nc(-c3ccccn3)ncc2OC)cc1,3.3µM*,3.3µM*,u,-7%,1%,94%
N#Cc1nc(COc2ccc(Cl)cc2)oc1NCc1ccc2c(c1)OCO2,x,10µM*,-15%,-1%,4%,-9%
CN(C)S(=O)(=O)c1ccc(C(=O)Nc2nnc(-c3cccs3)o2)cc1,13µM*,u,-7%,-1%,-13%,-16%
Cc1ccc(C(=O)NC2CCCc3c2cnn3-c2ccc(F)cc2F)cn1 (stereo not drawn),71%,u,-4%,-2%,-1%,3%
CC1CCN(S(=O)(=O)c2ccc(NC(=O)c3ccco3)cc2)CC1,3.7µM*,10%,-11%,1%,0%,-46%
COc1cccc(CCNC(=O)CC2C(=O)NCCN2Cc2ccc(Cl)c(F)c2)c1 (stereo not drawn),2%,30%[5.75 µM],-9%,0%,x,49%
COc1ccc(CSc2nnc(Cc3sc(-c4ccccc4)nc3-c3ccccc3)o2)cc1,12µM*,2.1µM*,1%,-1%,-28%,-6%
COCCCNC(=O)C1CC(=O)N(C2CCCC2)C1 (stereo not drawn),2%,10µM*,-2%,-9%,5%,-17%
COc1ccc(NC(C)=O)cc1NC(=O)c1cccc(S(=O)(=O)N2CCN(Cc3ccccc3)CC2)c1,u,3.7µM*,-5%,-1%,5%,178%
COC(=O)[C@]1(C)CCC[C@@]2(C)C3CC[C@]4(OC(C)=O)C[C@@]3(CCC21)CC4=O (stereo partly drawn),u,u,3%,3%,-30%,101%
O=C(NCc1ccco1)c1nc2c(nnn2Cc2ccccc2Cl)c(=O)[nH]1,9.3µM*,0%,-1%,9%,-15%,-27%

# Source: PubChem BioAssay (National Center for Advancing Translational Sciences (NCATS))
